# Data: PubChem BioAssay (NCATS)
# Inconclusive results are not listed. Calls of active or inactive are those of the source. Calls follow the shape of the dose curve; as a rule, active = well fitted cell-killing curve with a large enough effect; inconclusive = small, poorly fitted or top-dose-only effect, or effect the other way; inactive = no such curve, though single readings can be large or run the other way.
# Experiment: Quantitative High-Throughput drug screen in 47 multiple myeloma cell lines against the NCATS MIPE library collection: PE2_PLB cell viability assay (AID 1919869); also: nearly all actives have a fitted effect of over 35% in size
# Settings: PE2_PLB myeloma cells viability, ATP luminescence, 48 h; series mostly up to 45.8 µM; viability (% of control): at the top concentration
# Outline: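 Myeloma cells (500/well) treated with MIPE 4.0 compounds for 48 h at 37 °C, 5% CO2. Viability read as ATP via CellTiter-Glo luminescence after 5 min at RT; DMSO-only wells = 100%, media-only = 0% viability.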
# Potency is read from the fitted curve at half-maximal effect.
Compound,Potency,viability (% of control)
Clc1ccc(CCC(Cn2ccnc2)Sc2c(Cl)cccc2Cl)cc1 (configuration not stated),20.9 µM (active),–
COC(=O)C1=CO[C@@H](O)[C@@H]2C(CO)=CC[C@@H]12,20.9 µM (active),–
C=CCc1ccc(O)c(-c2ccc(O)c(CC=C)c2)c1,18.7 µM (active),–
COc1cccc2c1CCCC2CCCN1CCN(C2CCCCC2)CC1 (configuration not stated),23.5 µM (active),–
Cc1cccc(Nc2nc(-c3ccncc3)cs2)c1,23.5 µM (active),–
Nc1nc(F)nc2c1ncn2[C@@H]1O[C@H](COP(=O)(O)O)[C@@H](O)[C@H]1O,–,114% (inactive)
CCOC(CN1C(=O)[C@](CC(=O)Nc2ccc(C)cc2)(NC(=O)Nc2ccc(C)cc2)c2ccccc21)OCC,23.5 µM (active),–
O=C1NC(=O)C(=Cc2ccc(-c3ccc(F)cc3)o2)S1,8.33 µM (active),–
CCNc1cc(NC2CCC(O)CC2)nc(Nc2ccc3c(ccn3Cc3ccccc3)c2)n1 (configuration not stated),23.5 µM (active),–
OC[C@H]1O[C@@H](Oc2cc(O)cc(C=Cc3ccc(O)cc3)c2)[C@H](O)[C@@H](O)[C@H]1O,–,108% (inactive)
CC(C)(C)c1cc(C(=O)O)c(NC(=O)Nc2ccc3[nH]ncc3c2)s1,16.6 µM (active),–
COc1ccc(C2CC(c3ccccc3)=NN2c2ccc(S(N)(=O)=O)cc2)cc1 (configuration not stated),23.5 µM (active),–
Cc1ccc([C@@H]2O[C@H](CO)[C@@H](O)[C@H](O)[C@@H]2O)cc1Cc1ccc(-c2ccc(F)cc2)s1,18.7 µM (active),–
CN(C)CCC=C1c2ccccc2COc2ccc(CC(=O)O)cc21,–,88.4% (inactive)
CC[C@@H]1C=C(C)C[C@H](C)C[C@H](OC)[C@H]2O[C@@](O)(C(=O)C(=O)N3CCCC[C@@H]3C(=O)O[C@H](C(C)=C[C@@H]3CC[C@H](Cl)[C@H](OC)C3)[C@H](C)[C@@H](O)CC1=O)[C@H](C)C[C@H]2OC,20.9 µM (active),–
CC(C)C(=O)Nc1ncc(-c2cc(C(F)F)nn2-c2c(Cl)cccc2Cl)s1,23.5 µM (active),–
O=C1Nc2ccc(Cl)cc2C(C#CC2CC2)(C(F)(F)F)O1 (configuration not stated),23.5 µM (active),–
CO[C@H]1C[C@@H]2CC[C@@H](C)[C@@](O)(O2)C(=O)C(=O)N2CCCC[C@@H]2C(=O)O[C@H]([C@H](C)C[C@@H]2CC[C@H](OCCO)[C@H](OC)C2)CC(=O)[C@H](C)C=C(C)[C@@H](O)[C@@H](OC)C(=O)[C@H](C)C[C@H](C)C=CC=CC=C1C,1.48 µM (active),–
CC=CCC=CCCC(=O)[C@H]1O[C@@H]1C(N)=O,23.5 µM (active),–
Clc1cc(Cl)cc(CNc2ncncc2-c2ccc3c(c2)OCO3)c1,20.9 µM (active),–
CC1(C)CCC2=C(O1)c1ccccc1C(=O)C2=O,20.9 µM (active),–
CCCCCNC(=O)N1CCC(CN(Cc2ccc(Cl)cc2)Cc2ccc([N+](=O)[O-])s2)C1 (configuration not stated),23.5 µM (active),–
